The values below come from PubChem BioAssay (NCI).

What all share (test): NCI-60 one-dose screen, 48 h (100 = growth as untreated, 0 = no growth, -100 = all killed)
The subject of experiment [1] is SK-MEL-2 melanoma. To be noted: 10 µM.
Experiment [2] relates to EKVX NSCLC. To be noted: 10 µM.
Experiment [3] has as its system SN12C renal. To be noted: 10 µM.
For experiment [4], the system named is UO-31 renal. To be noted: 10 µM.
The subject of experiment [5] is TK-10 renal. To be noted: 10 µM unless noted.
Experiment [6] has as its system ACHN renal. To be noted: 10 µM.
In experiment [7] the test system is CAKI-1 renal. To be noted: 10 µM.
The test system of experiment [8] is CCRF-CEM leukemia. The conditions noted are these: 10 µM.
In experiment [9] the test system is MOLT-4 leukemia. The conditions noted are these: 10 µM.
Experiment [10] relates to SR leukemia. To be noted: 10 µM.
In experiment [11] the test system is RPMI-8226 leukemia. To be noted: 10 µM.
In experiment [12] the test system is OVCAR-5 ovarian. The conditions noted are these: 10 µM.
For experiment [13], the system named is OVCAR-4 ovarian. To be noted: 10 µM.
Experiment [14] relates to SK-OV-3 ovarian. The conditions noted are these: 10 µM.
Experiment [15] concerns IGROV1 ovarian. To be noted: 10 µM.
Experiment [16] deals with OVCAR-3 ovarian. The conditions noted are these: 10 µM.
The test system of experiment [17] is HS 578T breast. The conditions noted are these: 10 µM.
Experiment [18] concerns NCI/ADR-RES ovarian. The conditions noted are these: 10 µM.
The subject of experiment [19] is A498 renal. To be noted: 10 µM.
Experiment [20] concerns OVCAR-8 ovarian. To be noted: 10 µM.

This is part of a sample that, as a whole, favours compounds with a hit. Of some 83,000 tested, about 20% had one in any assay.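 For each line, cells grew in 96-well plates with the test compound present at a single concentration for 48 hours.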 Values without a mark were called inactive. The source made the active and inactive calls. The calls were made as follows: active = growth percent below 10; inactive = the rest.

As to `O=c1[nH][nH]c(=O)c2cc([N+](=O)[O-])ccc12`, the growth is 103% in experiment [1]; 106% in experiment [2]; 108% in experiment [3]; 85.7% in experiment [4]; 104% in [5]; 107% in experiment [6]. The growth was 96.8% in experiment [7]; 100% in experiment [8]; 100% in experiment [9]; 94.9% in [10]; 106% in [11]; 110% in experiment [12]. Also, the growth in experiment [13] was 99.2%; in [14], 101%; in experiment [15], 103%; in experiment [16], 127%; in experiment [17], 100%; in experiment [18], 105%.
Take `O=C(/C=C\c1ccc(O)cc1)c1ccccc1`: the growth in [1] is 114%; in experiment [2], 91.3%; in [3], 89%; in experiment [4], 67.8%; in experiment [5], 95.2%; in experiment [6], 97.2%. Besides, the growth in experiment [7] was 85.1%; in experiment [19], 114%; in experiment [9], 96.1%; in experiment [10] it was 76.6%; in experiment [20], 98.6%; in experiment [12], 88.4%. The growth in [14] was 108%; in experiment [15] it was 87.3%; in experiment [16] it was 96%; in [17], 110%; in experiment [18], 101%.
With `CN(C)c1ccc(C(c2ccc(O)cc2)c2ccc(N(C)C)cc2)cc1`, the growth in experiment [1] is 101%; in experiment [2], 91.3%; in experiment [3] it was 92%; in experiment [4], 81.2%; in experiment [5], 117%; in [6], 103%. Also, the growth in [7] is 93.7%; in experiment [19], 85.8%; in experiment [8] it was 96.3%; in [10] it was 67.5%; in [20], 94.1%; in experiment [12], 98.6%. Further, the growth was 94.9% in [13]; 104% in [14]; 106% in [15]; 92.5% in experiment [16]; 91.8% in experiment [17]; 93.9% in experiment [18].
As to `O=C1C=C(O)C(=O)C=C1O`, the growth in experiment [1] is 107%; in [2] it was 102%; in experiment [3], 107%; in experiment [4], 79.2%; in experiment [5], 102%; in [6], 97.2%. Moreover, the growth in experiment [7] is 97.4%; in [19], 92.4%; in [9] it was 91.3%; in experiment [10], 98.2%; in [20], 103%; in experiment [12], 108%. Moreover, the growth in [13] is 118%; in experiment [14], 87.9%; in [15] it was 111%; in experiment [16] it was 107%; in [18], 101%.
`CC(=O)c1ccc(C(C)(C)C)cc1`: the growth was 102% in experiment [1]; 106% in experiment [2]; 97% in experiment [3]; 82.7% in experiment [4]; 105% in experiment [5]; 97.7% in [6]. Also, the growth in experiment [7] was 92.7%; in experiment [8] it was 88.4%; in experiment [9], 98.9%; in experiment [10], 90.6%; in experiment [11] it was 95.5%; in experiment [20] it was 98.3%. In addition, the growth in experiment [13] was 93.5%; in [14] it was 101%; in [15] it was 96.7%; in experiment [16], 103%.
On to `COC(=O)Nc1nc2ccc(C(=O)c3ccc(F)cc3)cc2[nH]1`, for which the growth is -20.1% (active) in experiment [1]; 36.7% in experiment [2]; 29.8% in experiment [3]; 1.98% (active) in [4]; 17.3% in experiment [5]; 33.2% in experiment [6]. Besides, the growth in experiment [7] is 15.2%; in experiment [19], 7.59% (active); in experiment [8], -46% (active); in experiment [11], -27.1% (active); in experiment [20] it was 6.47% (active); in experiment [12] it was 27.3%. Besides, the growth in experiment [13] is 55.5%; in [14], 42.6%; in experiment [16], -74.4% (active); in experiment [17], -5.44% (active); in [18] it was -5.09% (active).
As to `O=C(CC(=O)c1ccccc1O)c1ccccc1`, the growth in [1] was 131%; in experiment [2], 76.8%; in experiment [3], 85.7%; in experiment [4], 87.3%; in experiment [5] it was 87.8%; in experiment [6], 99%. The growth in [7] was 92.2%; in [19] it was 98.6%; in [11] it was 87.6%; in experiment [20], 73%; in experiment [12] it was 101%; in experiment [13], 90.6%. Moreover, the growth in experiment [14] is 98.9%; in [15], 98.3%; in [16], 90.9%; in experiment [17], 106%; in [18], 64.4%.
For `CC1CCCC(CC(N)=O)CC1` (configuration not stated), the growth in experiment [1] is 109%; in experiment [2], 107%; in experiment [3], 107%; in experiment [4] it was 91%; in [5], 94.2%; in [6], 103%. Further, the growth in experiment [7] was 93.4%; in experiment [8], 90.4%; in [9] it was 101%; in [10] it was 94.7%; in experiment [11], 88.8%; in experiment [20], 89%. Also, the growth is 104% in experiment [12]; 108% in experiment [13]; 107% in [14]; 114% in experiment [15]; 102% in experiment [16]; 107% in experiment [17]. In addition, the growth in experiment [18] was 105%.
For the compound `O=c1[nH]cc(Cl)cc1O`, the growth in experiment [1] was 89%; in [2], 82.2%; in experiment [3] it was 95%; in experiment [4], 62.4%; in [5] it was 89.4%; in experiment [6], 62.2%. Moreover, the growth is 85.9% in experiment [7]; 49% in [8]; 92.1% in experiment [9]; 76.2% in experiment [10]; 69.9% in [11]; 91% in [20]. Further, the growth in experiment [12] is 106%; in experiment [13] it was 101%; in experiment [14] it was 101%; in experiment [15] it was 91%; in [16], 88.3%; in [17] it was 91%.
